According to PubChem BioAssay (Tox21):
Where “and” joins values, the source holds several entries; their conditions need not be identical. Identical values can stand only once. Results filed as inconclusive are left out. Where a call stands in place of a potency, no number is given. A number with no mark means an inactive call. Calls of active or inactive are those of the source. The call rests on the fitted dose curve; in most records, active means well fitted inhibition curve with a large enough effect in the repeat runs; inconclusive means weak or mixed curves; inactive means flat fitted curve, though single readings scatter.

assay: qHTS assay to identify small molecule HDAC inhibitors (AID 1259364); conditions: HCT-116 HDAC-Glo I/II luminescence, 2 h; series mostly up to 92.4 µM; further: nearly all actives have a fitted effect of over 45% in size; on activity change, negative = inhibition: top concentration of the series differs between compounds
Excerpt: U.S. Tox21 Program National Center for Advancing Translational Sciences [NCATS] NIH Chemical Genomics Center [NCGC] U.S. Environmental Protection Agency [EPA] National Institutes of Environmental Health Sciences [NIEHS] National Toxicology Program [NTP] U.S. Food and Drug Administration [FDA] Tox21 Assay Overview: Histone deacetylases (HDACs) are a group of epigenetic enzymes that regulate gene expression by histone deacetylation. HDACs are capable of introducing epigenetic modifications and such aberrations contribute to the onset and progression of several human diseases, thus making HDACs a popular therapeutic target. For identifying endogenous class I/II HDAC inhibitors a homogenous, luminogenic HDAC I/II cell based assay was used to measure the relative activity of class I and II HDACs from cells. Wild type HCT-116 cells were used to screen Tox21 libraries for identifying class I/II HDAC inhibitors.
Tox21 Assay Protocol Summary: HCT-116 cells were dispensed at 1,500 per well in 5uL of culture medium into white solid bottom 1536-well plates (Greiner Bio-One, Monroe, NC) using a Multidrop Combi (Thermo Scientific, Waltham, MA) dispenser. The assay plates were incubated at 37 C and 5% CO2 for an overnight, and then 23nL of compounds dissolved in DMSO and positive control were transferred using a Pintool station (Wako, San Diego, CA). The assay plates were incubated at 37C and 5% CO2 for 2hr. After compound treatment, 4uL of HDAC-Glo reagent (Promega Corporation, Madison, WI) was added to each well of the assay plates using Flying Reagent Dispenser (FRD, Aurora Discovery, San Diego, CA) and incubated the assay plates at room temperature for 30min. The luminescence signal was quantified using a ViewLux plate reader (Perkin Elmer, Shelton, CT).
Potency means the concentration at half of the fitted maximal effect.

SMILES | Potency | activity change, negative = inhibition
c1cnc2cc3c(cc2n1)C1CNCC3C1 | inactive | 
CCC(CO)(CO)COCC(CC)(CO)CO | inactive | 
CCCCCCCCCCCC[N+](C)(C)C | inactive | 
COc1ccc(Cc2cnc(N)nc2N)cc1OC | inactive | 
BrC1CCC(Br)C(Br)CCC(Br)C(Br)CCC1Br (stereo not given) | inactive | 
Cc1ccc(-c2cc(C(F)(F)F)nn2-c2ccc(S(N)(=O)=O)cc2)cc1 | inactive | 
COC(=O)c1cccc(C(=O)OC)c1 | inactive | 
CC1COc2c(N3CCN(C)CC3)c(F)cc3c(=O)c(C(=O)O)cn1c23 (stereo not given) | inactive | 
C1COC(NC(C2CC2)C2CC2)=N1 | inactive | 
CNCCC(Oc1ccc(C(F)(F)F)cc1)c1ccccc1 (stereo not given) | inactive | 
Cc1cc(C2(c3cc(C)c(O)cc3C)OS(=O)(=O)c3ccccc32)c(C)cc1O | inactive | 
CN(C)c1ccc2nc3ccc(=[N+](C)C)cc-3sc2c1 | 11.7 µM (active) and 10.9 µM (active) and 13.3 µM (active) | 
C=C(C)C1CC=C(C)C(OC(C)=O)C1 (stereo not given) | inactive | 
CC(C)(C)NCC(O)COc1ccccc1OCC1CCCO1 (stereo not given) | inactive | 
OCCOCCN1CCN(C(c2ccccc2)c2ccc(Cl)cc2)CC1 (stereo not given) | inactive | 
Cc1cccc(O)c1C | inactive | 
CC(=O)CC(C)=O | inactive | 
Oc1c(Cl)cc(Cl)c(Cl)c1Cc1c(O)c(Cl)cc(Cl)c1Cl | inactive | 
CCCOC(=O)c1cc(O)c(O)c(O)c1 | inactive | 
CCn1cc(C(=O)O)c(=O)c2cc(F)c(N3CCNC(C)C3)c(F)c21 (stereo not given) | inactive | 

SMILES | Potency | activity change, negative = inhibition
CCOc1ccccc1C(N)=O | inactive | 
CC(C)(C)c1ccccc1 | inactive | 
CCC(C)(Oc1ccc(C2(c3ccc(OC(C)(CC)C(=O)O)cc3)CCCCC2)cc1)C(=O)O (stereo not given) | inactive | 
O=C(O)Cn1cnnn1 | inactive | 
Cc1cc(OCCOCC[N+](C)(C)Cc2ccccc2)ccc1C(C)(C)CC(C)(C)C | inactive | 
NC(Cc1ccc(Cl)cc1)C(=O)O (stereo not given) |  | -0.367% [at 0.349 µM]
C=C(C)C(=O)O | inactive | 
CCCCCCCCCCCCCC[P+](CCCC)(CCCC)CCCC | inactive | 
CCC(=O)/C=C/C1C(C)=CCCC1(C)C (stereo not given) | inactive | 
COc1ccc(COC(C)=O)cc1 | inactive | 
c1ccc2cc3c(ccc4ccccc43)cc2c1 | 30.7 µM (active) and 27.3 µM (active) | 
c1ccc2c(c1)CCCC2C1=NCCN1 (stereo not given) | inactive | 
CCOc1ccc2c(c1)C(C)=CC(C)(C)N2 | inactive | 
O=Cc1ccc(Cl)cc1 | inactive | 
CCN1CCCC1CNC(=O)c1cc(S(=O)(=O)CC)c(N)cc1OC (stereo not given) | inactive | 
Oc1ccc(Cl)cc1Cc1cc(Cl)ccc1O | inactive | 
Clc1ccc2c(c1)C(N1CCNCC1)=Nc1ccccc1O2 | inactive | 
C#CC(C)(CC)OC(=O)c1ccccc1C(=O)O (stereo not given) | inactive | 
CC1=C(C=O)C(C)(C)CC=C1 | inactive | 
Cc1c(O)cccc1C(=O)N[C@@H](CSc1ccccc1)[C@H](O)CN1C[C@H]2CCCC[C@H]2C[C@H]1C(=O)NC(C)(C)C | inactive | 
